Screening data (PubChem BioAssay)
Most compounds without a hit are left out; they make up all but 32% or so of the library.
PostGolgi ctrl = growth inhibition of yeast control strain, primary screen, counter-screen for post-Golgi transport modulator project | inhibition, % at 10 µM | efflux-deficient yeast background strain, growth absorbance A615, 16 h | 98,000 tested, 5% active
CYP2C9 activ = human CYP2C9 activators, primary screen, biochemical, luminescence; AID 1024, 2008; activation factor at 5 µM; 96,000 tested, 1.4% active; recombinant CYP2C9, luciferin-H conversion; stronger effect = higher value; factor 1 = untreated enzyme, 0 = blocked; Cytochrome P450 2C9 (Homo sapiens), P11712;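 active = activation factor of 2 or more for CYP2C9 at a 5 µM dose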
PostGolgi yeast = phenotypic screen on post-Golgi transport, primary screen | post-Golgi transport phenotypic cell assay | inhibition, % at 10 µM | 98,000 tested, 0.9% active;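 also: yeast cells grown in 1536-well plates; yeast grown about 18 h at 30C before absorbance read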
CYP2C19 activ = human CYP2C19 activators, primary screen, biochemical, luminescence; recombinant CYP2C19, luciferin-H EGE luminescence; stronger effect = higher value; 0 = fully inhibited enzyme, 1 = untreated enzyme; activation factor at 5 µM; Cytochrome P450 2C19 (Homo sapiens), P33261; 96,000 tested, under 10 active; AID 1025, 2008;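 active = activation factor of at least 2 at 5 µM in the primary screen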
Target sequence (P33261 whole entry, looked up): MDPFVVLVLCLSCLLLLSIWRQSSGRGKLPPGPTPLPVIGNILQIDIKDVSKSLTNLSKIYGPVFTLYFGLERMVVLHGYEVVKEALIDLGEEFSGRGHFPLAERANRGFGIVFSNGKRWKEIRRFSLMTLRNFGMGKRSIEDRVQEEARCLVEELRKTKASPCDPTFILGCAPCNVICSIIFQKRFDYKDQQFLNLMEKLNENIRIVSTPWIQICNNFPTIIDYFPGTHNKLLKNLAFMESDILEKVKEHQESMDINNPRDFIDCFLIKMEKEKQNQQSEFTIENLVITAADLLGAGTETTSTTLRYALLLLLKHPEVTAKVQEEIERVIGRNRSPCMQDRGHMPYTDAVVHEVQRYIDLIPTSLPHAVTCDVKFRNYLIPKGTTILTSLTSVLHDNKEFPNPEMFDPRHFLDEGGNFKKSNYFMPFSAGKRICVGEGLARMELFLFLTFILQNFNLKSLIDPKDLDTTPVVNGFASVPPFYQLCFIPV
CYP2C19 inhib = blockers of cytochrome P450 2C19 activity – biochemical, luminescence, ADME assay, primary screen; inhibition, % at 5 µM; CYP2C19 Supersomes, luciferin-H EGE luminescence, 30 min; 96,000 tested, 21% active; AID 778, 2007;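 active = CYP2C19 inhibition above a set limit at 5 µM in the primary screen, cut at about 50% in these data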
CYP2C9 inh = blockers of cytochrome P450 2C9 activity – biochemical, luminescence, ADME assay, primary screen. 96,000 tested, 20% active. inhibition, % at 5 µM. CYP2C9 Supersomes, luciferin-H conversion;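 active = blocking of liver enzyme CYP2C9 beyond about 50% at 5 µM, limit read from the data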
Each line names hits and unclear results; the compound was inactive in the other large screens. Rule as the data show it, unless noted: active = inhibition above about 30%; inactive = the rest.

COc1ccc(C2C(C(=O)NC(C)C)c3ccccc3C(=O)N2C)cc1OC (stereo not drawn)	none
Cc1ccccc1C(=O)N1CCN(c2ccc([N+](=O)[O-])c(N3CCOCC3)c2)CC1	CYP2C19 inhib 55, CYP2C9 inh 59
CCc1ccc(OCc2nnc(SCC(=O)NCc3ccco3)o2)cc1	none
CCC(C)NC(=O)CSC1=Nc2ccccc2C2=NC(c3ccccc3)C(=O)N12 (stereo not drawn)	none
Fc1ccc(COc2ccc(Br)cc2CNCc2ccncc2)cc1	PostGolgi ctrl 94, PostGolgi yeast 103, CYP2C19 inhib 99, CYP2C9 inh 89
Cc1cc(-c2nsc(=O)o2)c(S(C)(=O)=O)s1	none
COC(=O)C(C(=O)NCC1CCCO1)C1CCCC1 (stereo not drawn)	none
CCOc1cccc(Oc2ncccc2C(=O)/C(C#N)=C/N(C)C)c1	none
Brc1ccc(-c2nc3ccccc3s2)s1	none
O=C(O)Cn1nc(-c2ccc(F)cc2)oc1=O	none
CCOC(=O)c1c(C)[nH]c(C)c1C(=O)COC(=O)c1cccc(S(=O)(=O)NC)c1	CYP2C19 inhib 100
Cc1nc(C(=O)Nc2cccc(Cl)c2)nn1-c1cc(OC(C)C)c(Cl)cc1Cl	CYP2C19 inhib 62, CYP2C9 inh 70
CCOC(=O)C1=C(C)NC(C)=C(C(=O)OCC)C1C(=O)O	none
Cc1ccc(NS(=O)(=O)c2ccc(OCC(=O)NCc3ccco3)cc2)cc1	CYP2C19 inhib 75, CYP2C9 inh 85
COc1ccccc1CNC(=O)CSc1nc(-c2ccccc2)cn1N	CYP2C19 inhib 93, CYP2C9 inh 87
O=c1oc2ccccc2cc1-c1nnc(NCc2ccco2)s1	none
Cc1ccnc(NS(=O)(=O)c2ccc(NS(=O)(=O)c3cccs3)cc2)n1	none (no result: CYP2C9 activ, CYP2C19 activ, CYP2C19 inhib, CYP2C9 inh)
CCSc1nnc(NC(=O)CSc2nnc(-c3c[nH]c4ccccc34)n2C)s1	CYP2C9 inh 75.5
O=C(c1ccccc1NS(=O)(=O)c1cccs1)N1CCOCC1	none (no result: CYP2C9 activ, CYP2C19 activ, CYP2C19 inhib, CYP2C9 inh)
Cc1ccc(NC(=O)c2ccco2)cc1NC(=O)CSc1nnc(-c2cccs2)n1C	none
COc1ccccc1OCC(=O)c1[nH]c(C)c(C(C)=O)c1C	none
CC1(C)CC(=O)C(C=Nc2ccc(O)cc2)=C(O)C1	none
O=C(c1cccs1)N1CCOCC1	none
CC(SCc1ccccc1)C(=O)N/N=C/c1ccc2c(c1)OCO2 (stereo not drawn)	CYP2C19 inhib 79.6, CYP2C9 inh 92.5
COc1ccccc1NC(=O)C1CC(=O)N(c2ccc(F)cc2)C1 (stereo not drawn)	none
Cc1cc2nsnc2c(S(=O)(=O)NCC(=O)O)c1C	none (no result: PostGolgi ctrl, PostGolgi yeast)
Cc1cc(C)c(C#N)c(OCC(=O)c2ccccc2)n1	none
Cc1ccc(-c2nn(C)c(=O)c3ccccc23)cc1CNC(=O)Cn1nc(-c2ccccc2)c2ccccc2c1=O	none
CS(=O)(=O)Nc1ccc(Br)cc1C(=O)c1ccccc1	CYP2C19 inhib 92, CYP2C9 inh 88
Cn1c(=O)c2c(nc(CN3CCN(CCO)CC3)n2Cc2cccc3ccccc23)n(C)c1=O	none
COc1ccc(C(CC(=O)c2ccccc2)C2CCCCC2=O)cc1 (stereo not drawn)	CYP2C19 inhib 52.7
Cc1ccccc1NC(=O)c1sc(Cl)nc1-c1ccccc1	PostGolgi ctrl 39.2, CYP2C19 inhib 61.4
CC(C)CNC(=O)COc1ccc2c3c(c(=O)oc2c1)CCC3	CYP2C9 inh 76.4
C/C(=C\c1ccccc1)C(=O)n1nnc2ccccc21	none
O=C(Nc1ccc(Cl)cc1)N1CCSc2ccccc21	none
CCC(CC)C(=O)NCCc1cc2ccc(C)c(C)c2[nH]c1=O	none (no result: PostGolgi ctrl, PostGolgi yeast)
Cc1ccc(-n2c3c(c(=O)[nH]c2=S)C(C(F)(F)F)(C(F)(F)F)NC(=O)N3)cc1	CYP2C9 inh 54
COC(=O)c1c[nH]n2c(=O)c(Cc3ccc(F)cc3Cl)c(C)nc12	CYP2C9 inh 71.0
Cc1cc(C)c2c(=O)[nH]c(SCC(=O)N(C)C)nc2n1	PostGolgi yeast 36
Cc1ccc(NS(=O)(=O)c2ccc(CCC(=O)NC3CC3)cc2)cc1	none
CCOC(=O)c1c(NC(C)=O)sc2c1CCC(C=O)=C2Sc1ccccc1	none
CC(C)n1c(N2CCN(C(=O)Nc3ccccc3)CC2)nc2ccccc21	CYP2C9 inh 52
CN(C)C(CNC(=O)NC1CCCCC1)c1cccnc1 (stereo not drawn)	none
CCC(NC(=O)c1ccccc1NC(=O)c1ccc(C)cc1)C(=O)O (stereo not drawn)	none
O=C(Nc1ccc(N2CCCCC2)cc1)c1cncc(Br)c1	none
O=C1c2ccccc2C(=O)N1c1ncccn1	none
CCOc1ccc(CNC(=S)N/N=C\c2ccc([N+](=O)[O-])cc2)cc1	PostGolgi ctrl 40
O=S(=O)(NCC(c1cccnc1)N1CCN(c2ccccc2)CC1)c1cccs1 (stereo not drawn)	PostGolgi ctrl 55, PostGolgi yeast 88, CYP2C19 inhib 92, CYP2C9 inh 71
COc1ccc(C(=O)n2ccc(C)n2)cc1Br	CYP2C19 inhib 57
CCCCc1c(O)nc(SCC(=O)NCCc2ccc(OC)c(OC)c2)[nH]c1=O	none
CCNC(=S)N/N=C/c1ccco1	none
O=C(CCC(=O)NNC(=S)Nc1ccccc1)NCc1ccccc1	none
FC(F)(F)c1cccc(NC(=S)NNC(=S)NCc2ccccc2)c1	CYP2C9 inh 75.4
Cn1c(C(=O)O)c(CC(=O)NCc2cccnc2)c2ccccc21	CYP2C9 inh 63
Cc1cc(F)c(F)c(C(=O)N2CCN(C)CC2)c1Cl	CYP2C9 activ 2.2
CCN(CC)c1ccc(CC(=O)NC(C)Cc2ccccc2)cc1 (stereo not drawn)	CYP2C19 inhib 82, CYP2C9 inh 60
CCCN(CCC)CCNS(=O)(=O)c1ccc2c(c1)CCN2C(=O)C1CCC1	CYP2C19 inhib 93.5
COc1ccc(CC(=O)Nc2ccc(S(=O)(=O)NC(C)C)cc2)cc1	CYP2C19 inhib 62, CYP2C9 inh 60
CCOC(=O)c1cc(C(=O)OCC)c2cc(Br)ccc2n1	CYP2C9 inh 64
Cc1cc(NCCCN)nc(-c2ccccc2O)n1	none
CCN1CCCC1CN(Cc1cc2cc(C)ccc2[nH]c1=O)C(=O)Nc1ccccc1OC (stereo not drawn)	PostGolgi ctrl 34
CCOC(=O)C1CCCN(c2cc(=O)n(-c3ccccc3Cl)c(=O)[nH]2)C1 (stereo not drawn)	none
CCOC(=O)C(C(C)=O)C(c1ccc(OC)cc1)C(C(C)=O)C(=O)OCC (stereo not drawn)	none
